From PubChem BioAssay (NCATS)
Results filed as inconclusive are left out. Activity calls are given as the source filed them. Calls follow the shape of the full dose curve.

assay: Confirmatory qHTS for VERO E6 Cytotoxicity Assay: Counterscreen for SARS-CoV-2 CPE Assay (AID 1508605); conditions: cell viability luminescence; series mostly up to 20 µM; activity change, negative = cytotoxic: at the top concentration; also: nearly all actives have a fitted effect of over 60% in size
% is scaled to controls: 0 for no effect and ±100 for the full control effect; potency is read from the fitted curve at half-maximal effect.

For `CCCCCCOc1ccc(C(=N)N(CCCC)CCCC)c2ccccc12`, which Potency is on record?
Its Potency is 10 µM (active).

With `COc1cc2nc(N3CCCCC3)nc(NC3CCN(Cc4ccccc4)CC3)c2cc1OC` as the compound, how does the Potency read?
The Potency was 10 µM (active).

Which “activity change, negative = cytotoxic” value does the source give for `CC(C)(C[C@@](O)(Cc1cc2ccncc2[nH]1)C(F)(F)F)c1cc(F)ccc1O` here?
The value was -24.4% (inactive).

With `C=C1C(=O)O[C@H]2C3=C(C)CCC[C@]3(C)C(=O)C[C@@H]12` as the compound, how does the Potency read?
Its Potency is 10 µM (active).

For `COc1ccc2c(c1)N(C[C@H](C)CN(C)C)c1ccccc1S2`, which “activity change, negative = cytotoxic” value is on record?
The value was -25.5% (inactive).

Which Potency does the source give for `CC(C)(C)c1ccc(C(=O)Nc2cc(Cl)c(Br)cc2C(=O)O)cc1` here?
The Potency was 10 µM (active).

Which “activity change, negative = cytotoxic” value does the source give for `C/C=C(\C)C(=O)OC1C(C)C2(O)C3C=C(C)C(=O)C3CC(CO)=CC2C2C(C)(C)C12OC(C)=O` (stereo not drawn) here?
Its value is -11% [at 10 µM] (inactive).

Which Potency does the source give for `O[C@H]1[C@H]2c3cc4c(cc3CN3CCC(=C[C@@H]1O)[C@H]23)OCO4` here?
The Potency was 3.16 µM (active).

Which “activity change, negative = cytotoxic” value does the source give for `Cc1ccc(-c2c(C(=O)CCl)n(CCCO)c3ncnc(N)c23)cc1` here?
Its value is -16.4% (inactive).

With `O=C1NC(=O)c2cc(Nc3ccc(F)cc3)c(Nc3ccc(F)cc3)cc21` as the compound, how does the Potency read?
The Potency was 11.2 µM (active).

For `CSc1ccc(C(=O)/C=C/c2cc(C)c(OC(C)(C)C(=O)O)c(C)c2)cc1`, which “activity change, negative = cytotoxic” value is on record?
The value was -15.5% [at 40 µM] (inactive).

For `COc1cc2nc(N3CCC(N4CCCCC4)CC3)nc(NC3CCCCCC3)c2cc1OC`, which Potency is on record?
Its Potency is 6.31 µM (active).

Which Potency does the source give for `O=C(c1ccc(-c2ccc(Cl)cc2)o1)N(Cc1ccccn1)c1ccc(N2CCNCC2)cc1` here?
Its Potency is 11.2 µM (active).
